Drawing on PubChem BioAssay, this text covers composite z-score and z-score for five compounds.

Calls of active or inactive are those of the source.

A short description of assay [1]: small molecules captured by biotinylated probe aFSTL3 – biochemical, small-molecule microarray, fluorescence 635/667, stem cell growth factor project, primary screen (AID 1064).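 Note: measures binding of the biotinylated anti-FSTL3 antibody to printed compounds.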 The following applies: higher = more signal.
The nature of assay [2]: binders from COS7 lysate, DM2A8 probe, primary screen, torsin A project, cell lysate, small-molecule microarray, fluorescence 635/667 (AID 1065). The following applies: higher = more signal, COS7 lysate expressing mutant human TOR1A.
Assay [3] in a line: small molecules captured by biotinylated probe aFGF2 – biochemical, small-molecule microarray, fluorescence 635/667, stem cell growth factor project, primary screen (AID 1067).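 Note: measures binding of biotinylated aFGF2 protein to printed compounds on slides; z-score merges feature fluorescence and signal-to-noise across triplicate slides.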 As to conditions: higher = more signal.
Assay [4] is described as follows: small molecules captured by biotinylated probe aFGF10 – biochemical, small-molecule microarray, fluorescence 635/667, stem cell growth factor project, primary screen (AID 1071).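 Note: score merges 667 nm spot intensity and signal to noise from triplicate slides.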 The following applies: higher = more signal.
The target of assay [5] is Neurogenic locus notch homolog protein 2 (Homo sapiens) (UniProt Q04721). The experiment in a line: small molecules binding Notch2 protein – biochemical, small-molecule microarray, 635 nm fluorescence, stem cell growth factors, primary screen (AID 1073). As to conditions: higher = more signal.
Assay [6] deals with Pro-neuregulin-1, membrane-bound isoform (Homo sapiens) (UniProt Q02297). The experiment in a line: small molecules binding neuregulin-1 protein – biochemical, small-molecule microarray, fluorescence 635/667, psychiatric disease protein project, primary screen (AID 1075).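 Note: score combines 667 nm spot fluorescence with signal to noise.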 The following applies: NRG1 binding, 635 nm fluorescence, higher = more signal.
In assay [7] the test system is Neuregulin-1 EGF-like domain. The experiment in a line: small molecules binding NRG1 EGF domain – biochemical, small-molecule microarray, 635 nm fluorescence, primary screen (AID 1081).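 Note: binding of the protein to compounds printed on small-molecule microarray slides.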 The following applies: higher = more signal.
Assay [8] in a line: FRG1 expression reporter modulators in myotubes – cell-based, C2C12 myotubes, firefly/Renilla luciferase, luminescence, FRG1 inhibition for FSHD, primary screen (AID 1084). As to conditions: FRG1 promoter luciferase, higher = more signal, called active from +8 up or from −8 down.
Assay [9] can be described thus: small molecules captured by biotinylated probe aFST – biochemical, small-molecule microarray, fluorescence 635/667, stem cell growth factor project, primary screen (AID 1086).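 Note: score merges 667 nm fluorescence with signal-to-noise of each printed compound spot.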 As to conditions: higher = more signal.
A short description of assay [10]: binders of probe aHhip on microarray, primary screen, stem cell growth factor project, biochemical, small-molecule microarray, fluorescence 635/667 (AID 1087).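 Note: score merges spot fluorescence at 667nm with spot signal to noise ratio.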 As to conditions: higher = more signal.
The subject of assay [11] is PRMT1 (protein arginine N-methyltransferase 1). The experiment in a line: small molecules binding arginine methyltransferase PRMT1 – biochemical, small-molecule microarray, 635 nm fluorescence, primary screen (AID 1088).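 Note: binding of Prmt1 protein to compounds spotted on small-molecule microarray slides.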 As to conditions: higher = more signal.
Assay [12] in a line: growth effects on S. cerevisiae YJM789 – YJM789 clinical isolate, OD600, 24 h, basal, primary screen (AID 1089).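 Note: growth of clinical yeast isolate S. cerevisiae YJM 789 seeded 1000 cells per well; test concentration not given here.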 As to conditions: higher = more signal, called active from +8 up or from −8 down.
Assay [13] can be described thus: S. pombe growth modifiers, basal conditions – strain 972, OD600, 24 h, no modulator, primary screen (AID 1090).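 Note: basal condition with compound alone and no growth modifier present; test concentration not given here.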 As to conditions: S. pombe 972 growth, higher = more signal, called active from +8 up or from −8 down.
Assay [14] can be described thus: budding yeast growth modifiers under rapamycin – strain BY4716, OD600, 96 h, primary screen (AID 1091). Note: test concentration not given here. As to conditions: S. cerevisiae BY4716 + rapamycin, higher = more signal, called active from +8 up or from −8 down.
Assay [15] concerns the target Torsin-1A-interacting protein 2 (Homo sapiens) (UniProt Q8NFQ8). The experiment in a line: small molecules binding lysate-expressed LULL1 – cell lysate, human LULL1 lysate, 635/667 nm fluorescence, primary screen (AID 1092).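 Note: probe is lysate of COS7 cells overexpressing human LULL1; score merges per-feature 667 nm fluorescence with signal-to-noise.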 As to conditions: small-molecule microarray, hLULL1 lysate binding, 635 nm fluorescence; higher = more signal.
A short description of assay [16]: optical density change of DRC41 E. coli – strain DRC41, OD650, 24 h, E. coli filamentation project, primary screen (AID 1093).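 Note: MC1000 strain lacking acrAB efflux and sulA so SOS filamentation is blocked; test concentration not given here.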 The following applies: E. coli DRC41 growth, higher = more signal, called active from +8 up or from −8 down.
The nature of assay [17]: probe aLefty2 binding to arrayed compounds – biochemical, biotinylated probe, 635/667 nm fluorescence, primary screen (AID 1094).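 Note: score merges spot fluorescence near 667 nm with spot signal-to-noise ratio.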 As to conditions: small-molecule microarray, higher = more signal.
Assay [18] deals with Noggin (protein binding on small-molecule microarray). The experiment in a line: small molecules binding Noggin protein – biochemical, 635/667 nm fluorescence, primary screen (AID 1095).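 Note: score merges 667 nm feature fluorescence with signal to noise over triplicate slides.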 The following applies: 635 nm fluorescence, higher = more signal.
The target in assay [19] is Neurogenic locus notch homolog protein 3 (Homo sapiens) (UniProt Q9UM47). Put plainly: small molecules binding NOTCH3 protein – biochemical, 635/667 nm fluorescence, primary screen (AID 1096). As to conditions: small-molecule microarray, 635 nm fluorescence, higher = more signal.
A short description of assay [20]: probe aEGFR binding to arrayed compounds – biochemical, biotinylated probe, 635/667 nm fluorescence, primary screen (AID 1097).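 Note: probe is a biotinylated anti-EGFR antibody binding compounds printed on slides; score combines fluorescence near 667 nm and signal to noise of each spot.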 The following applies: small-molecule microarray, higher = more signal.

Neurogenic locus notch homolog protein 3 (Homo sapiens), sequence (Q9UM47 whole entry, looked up): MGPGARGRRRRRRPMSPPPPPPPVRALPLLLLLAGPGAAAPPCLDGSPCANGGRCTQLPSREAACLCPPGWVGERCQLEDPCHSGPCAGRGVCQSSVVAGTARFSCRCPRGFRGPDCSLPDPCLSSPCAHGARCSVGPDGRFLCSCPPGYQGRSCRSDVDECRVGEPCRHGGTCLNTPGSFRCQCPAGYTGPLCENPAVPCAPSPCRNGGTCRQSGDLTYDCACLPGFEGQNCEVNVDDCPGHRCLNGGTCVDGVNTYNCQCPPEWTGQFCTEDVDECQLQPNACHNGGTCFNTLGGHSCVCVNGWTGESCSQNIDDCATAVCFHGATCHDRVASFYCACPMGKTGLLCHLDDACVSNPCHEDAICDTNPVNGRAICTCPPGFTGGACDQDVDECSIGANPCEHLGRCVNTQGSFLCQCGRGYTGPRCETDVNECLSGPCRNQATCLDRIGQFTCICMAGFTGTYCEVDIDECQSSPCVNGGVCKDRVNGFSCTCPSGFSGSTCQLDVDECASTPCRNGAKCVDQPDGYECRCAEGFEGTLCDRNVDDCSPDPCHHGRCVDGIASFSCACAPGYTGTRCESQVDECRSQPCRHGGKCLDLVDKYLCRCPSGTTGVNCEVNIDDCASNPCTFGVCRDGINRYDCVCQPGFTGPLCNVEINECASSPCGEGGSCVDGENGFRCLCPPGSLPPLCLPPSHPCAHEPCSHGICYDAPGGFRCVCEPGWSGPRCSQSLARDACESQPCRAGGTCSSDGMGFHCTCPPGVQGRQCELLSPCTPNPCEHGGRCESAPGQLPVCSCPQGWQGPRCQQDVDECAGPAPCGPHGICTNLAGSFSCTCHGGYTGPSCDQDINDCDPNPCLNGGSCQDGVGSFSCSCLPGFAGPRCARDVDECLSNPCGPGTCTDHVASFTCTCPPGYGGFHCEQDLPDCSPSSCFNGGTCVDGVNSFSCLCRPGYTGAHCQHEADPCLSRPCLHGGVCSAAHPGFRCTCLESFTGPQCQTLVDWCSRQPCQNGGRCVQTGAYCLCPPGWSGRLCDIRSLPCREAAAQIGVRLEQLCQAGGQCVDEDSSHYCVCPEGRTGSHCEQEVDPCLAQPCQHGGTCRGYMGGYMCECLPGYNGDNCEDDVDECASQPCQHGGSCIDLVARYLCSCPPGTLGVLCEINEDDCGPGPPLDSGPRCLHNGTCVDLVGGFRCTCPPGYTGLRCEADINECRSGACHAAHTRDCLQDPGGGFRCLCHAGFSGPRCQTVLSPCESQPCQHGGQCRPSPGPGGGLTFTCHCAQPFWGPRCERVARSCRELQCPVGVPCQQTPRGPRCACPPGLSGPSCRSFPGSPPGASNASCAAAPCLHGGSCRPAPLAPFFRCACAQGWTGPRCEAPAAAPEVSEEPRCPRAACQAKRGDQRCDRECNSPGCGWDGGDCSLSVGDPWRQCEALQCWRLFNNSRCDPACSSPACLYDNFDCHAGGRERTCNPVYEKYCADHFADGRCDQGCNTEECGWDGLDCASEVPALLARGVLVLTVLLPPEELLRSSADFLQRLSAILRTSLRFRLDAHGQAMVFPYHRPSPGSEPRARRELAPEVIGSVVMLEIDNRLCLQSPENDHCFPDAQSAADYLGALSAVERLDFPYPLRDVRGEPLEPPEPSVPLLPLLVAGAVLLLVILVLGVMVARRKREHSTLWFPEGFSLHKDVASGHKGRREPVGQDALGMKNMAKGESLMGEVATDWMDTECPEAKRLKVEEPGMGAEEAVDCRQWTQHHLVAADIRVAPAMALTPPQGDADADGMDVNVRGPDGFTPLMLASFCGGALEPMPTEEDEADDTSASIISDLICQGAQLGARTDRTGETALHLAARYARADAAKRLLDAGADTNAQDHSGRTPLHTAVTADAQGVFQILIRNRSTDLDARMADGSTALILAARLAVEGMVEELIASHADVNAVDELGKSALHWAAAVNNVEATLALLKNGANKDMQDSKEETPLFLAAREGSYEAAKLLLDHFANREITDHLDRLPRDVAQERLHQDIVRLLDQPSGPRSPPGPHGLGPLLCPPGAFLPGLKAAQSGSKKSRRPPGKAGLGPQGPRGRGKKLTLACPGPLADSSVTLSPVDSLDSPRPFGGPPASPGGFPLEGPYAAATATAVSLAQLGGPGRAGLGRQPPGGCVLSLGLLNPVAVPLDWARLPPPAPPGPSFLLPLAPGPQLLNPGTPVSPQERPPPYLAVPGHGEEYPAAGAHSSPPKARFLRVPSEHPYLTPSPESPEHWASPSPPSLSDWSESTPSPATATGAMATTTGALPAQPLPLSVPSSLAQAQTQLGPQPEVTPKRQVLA
Torsin-1A-interacting protein 2 (Homo sapiens), sequence (Q8NFQ8 whole entry, looked up): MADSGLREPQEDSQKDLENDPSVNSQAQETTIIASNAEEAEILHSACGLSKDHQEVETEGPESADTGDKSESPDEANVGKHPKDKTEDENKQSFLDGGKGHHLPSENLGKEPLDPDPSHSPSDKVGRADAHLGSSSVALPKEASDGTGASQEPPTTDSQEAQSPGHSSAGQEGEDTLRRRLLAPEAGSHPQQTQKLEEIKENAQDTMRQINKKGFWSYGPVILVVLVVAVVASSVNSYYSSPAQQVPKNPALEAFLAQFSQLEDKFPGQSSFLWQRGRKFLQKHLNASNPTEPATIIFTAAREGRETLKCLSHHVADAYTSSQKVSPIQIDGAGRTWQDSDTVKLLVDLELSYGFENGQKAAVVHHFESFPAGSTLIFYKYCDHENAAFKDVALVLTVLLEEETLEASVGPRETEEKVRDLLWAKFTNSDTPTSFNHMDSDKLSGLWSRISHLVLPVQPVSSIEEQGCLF
Pro-neuregulin-1, membrane-bound isoform (Homo sapiens), sequence (Q02297 whole entry, looked up, the tested form may be a part, canonical isoform): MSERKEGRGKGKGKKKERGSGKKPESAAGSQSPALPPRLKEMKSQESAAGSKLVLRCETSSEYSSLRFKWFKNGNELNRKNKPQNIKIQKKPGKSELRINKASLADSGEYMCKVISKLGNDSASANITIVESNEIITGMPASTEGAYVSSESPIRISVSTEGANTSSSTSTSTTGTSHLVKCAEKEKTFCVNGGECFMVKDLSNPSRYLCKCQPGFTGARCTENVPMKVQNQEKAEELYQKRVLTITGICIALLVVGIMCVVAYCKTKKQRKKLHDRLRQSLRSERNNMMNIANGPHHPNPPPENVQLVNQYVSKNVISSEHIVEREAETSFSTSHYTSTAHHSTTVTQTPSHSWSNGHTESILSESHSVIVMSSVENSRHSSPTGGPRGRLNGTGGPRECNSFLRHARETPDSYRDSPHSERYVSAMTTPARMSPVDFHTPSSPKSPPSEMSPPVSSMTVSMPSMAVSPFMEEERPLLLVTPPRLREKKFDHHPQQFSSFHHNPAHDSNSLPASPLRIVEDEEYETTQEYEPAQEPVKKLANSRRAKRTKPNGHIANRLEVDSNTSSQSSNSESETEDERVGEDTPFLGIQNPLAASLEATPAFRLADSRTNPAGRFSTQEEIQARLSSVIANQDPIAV

`COc1cccc([C@H]2Oc3ccc(OC)cc3C(=NOC[C@@H](C)[C@H](OCc3ccccc3)C(C)C)[C@@H]2O)c1`: the composite z-score is -0.108 in [1]; 0.435 in assay [2]; -0.004 in assay [3]; 0.431 in [4]; 0.203 in assay [5]; -0.201 in [6]. For the same compound, the composite z-score was 0.686 in [7]; 1.33 in assay [9]; 0.0274 in assay [10]; 0.169 in [11]; 0.77 in [15]; -0.341 in assay [17]. Moreover, the composite z-score in assay [18] was 0.0758; in assay [19] it was 0.0869; in assay [20], 0.0229. Besides, the z-score is 3.29 (inactive) in [8]; 0.0741 (inactive) in assay [12]; 0.399 (inactive) in assay [13]; 0.588 (inactive) in assay [14]; -0.0364 (inactive) in assay [16].

In the case of `CON=Cc1ccc(C(=O)N2[C@H](c3ccc(C)cc3)[C@@H](C)CC[C@H]2C(=O)OC)cc1`, the composite z-score in [1] was -0.13; in assay [2], 0.486; in assay [3] it was -0.134; in assay [4], 0.363; in assay [5] it was 0.489; in [6], 0.424. The composite z-score in [7] was 0.843; in [9], 0.267; in assay [10], -0.236; in assay [11], 1.17; in assay [15], 1.23; in assay [17], -0.293. In addition, the composite z-score was 0.292 in [18], 0.772 in assay [19] and -0.262 in assay [20]. Also, the z-score in [8] is 0.0346 (inactive); in assay [12] it was -0.0099 (inactive); in assay [13], -2 (inactive); in assay [14], -0.637 (inactive); in assay [16], 0.823 (inactive).

With `O=C1[C@H]2[C@H]3[C@H](O)[C@H](O)CC(=NOCc4ccccc4)[C@@H]3CC[C@H]2C(=O)N1Cc1ccc2c(c1)OCO2`, the composite z-score in assay [1] was -0.138; in assay [2], -0.247; in assay [3], -0.0583; in assay [4] it was 0.321; in assay [5], 0.376; in assay [6], 0.299. For the same compound, the composite z-score in assay [7] is -0.0604; in assay [9] it was 0.357; in [10], 0.0922; in [11], 0.231; in [15], 0.664; in assay [17], -0.17. Further, the composite z-score stood at 0.297 in assay [18], 0.428 in assay [19] and 0.0761 in assay [20]. The z-score was 1.1 (inactive) in assay [8]; -0.559 (inactive) in assay [12]; 0.437 (inactive) in [13]; -0.789 (inactive) in assay [14]; 1.1 (inactive) in assay [16].

Consider `CO[C@H]1COC(=O)CC=C[C@@H](C)[C@H](NS(=O)(=O)c2ccc(C)cc2)COC(=O)CCC[C@@H]1C`, for which the composite z-score in assay [1] was -0.366; in [2] it was 0.906; in [3] it was -0.154; in assay [4], 0.21; in assay [5] it was 0.18; in assay [6] it was -0.25. The composite z-score was 0.185 in assay [7]; -0.225 in assay [9]; -0.635 in assay [10]; 1.1 in [11]; -0.401 in assay [15]; -0.122 in [17]. The composite z-score was 0.676 in [18], 0.77 in assay [19] and -0.067 in [20]. The z-score was 0.408 (inactive) in [8]; -0.419 (inactive) in [12]; 0.14 (inactive) in assay [13]; -0.726 (inactive) in [14]; -0.0537 (inactive) in [16].

As to `C[C@H]1Cc2c(COc3ccccc3)nc3c(c2CO1)CN(CCOc1ccccc1)CC3`, the composite z-score in assay [1] was -0.762; in [2], 0.665; in [3], -0.0468; in [4], 0.503; in assay [5], 1.28; in assay [6], 0.455. For the same compound, the composite z-score in assay [7] was 0.794; in assay [9], 0.0632; in assay [10], -0.174; in assay [11] it was 1.56; in [15], 1.76; in assay [17] it was -0.0998. The composite z-score in assay [18] was 0.216; in assay [19], 1.16; in assay [20] it was -0.0283. Moreover, the z-score is -1.16 (inactive) in [8]; -0.381 (inactive) in assay [12]; -2.38 (inactive) in [13]; -1.15 (inactive) in [14]; 1.11 (inactive) in [16].
